# Test results reported in paper PMC4336329 (PLoS ONE, 2015).
# Hit rate of the full screen: of about 310,000 compounds, about 14,000 (4.5%) showed an effect of 50% or more. Effects have a minus sign here. The sample holds strong results, similar compounds and a random draw of the others, so the mix is not that of the screen.
# Molecular target: human ether-à-go-go-related gene (hERG) potassium channel (human, UniProt Q12809)
# Assay: primary screen, population patch clamp on CHO cells stably expressing hERG; higher = less effect of the substance
# 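Further: peak tail current of the secondary pulse compared with the same well before compound.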
# Sequence of human ether-à-go-go-related gene (hERG) potassium channel (Q12809 whole entry, looked up): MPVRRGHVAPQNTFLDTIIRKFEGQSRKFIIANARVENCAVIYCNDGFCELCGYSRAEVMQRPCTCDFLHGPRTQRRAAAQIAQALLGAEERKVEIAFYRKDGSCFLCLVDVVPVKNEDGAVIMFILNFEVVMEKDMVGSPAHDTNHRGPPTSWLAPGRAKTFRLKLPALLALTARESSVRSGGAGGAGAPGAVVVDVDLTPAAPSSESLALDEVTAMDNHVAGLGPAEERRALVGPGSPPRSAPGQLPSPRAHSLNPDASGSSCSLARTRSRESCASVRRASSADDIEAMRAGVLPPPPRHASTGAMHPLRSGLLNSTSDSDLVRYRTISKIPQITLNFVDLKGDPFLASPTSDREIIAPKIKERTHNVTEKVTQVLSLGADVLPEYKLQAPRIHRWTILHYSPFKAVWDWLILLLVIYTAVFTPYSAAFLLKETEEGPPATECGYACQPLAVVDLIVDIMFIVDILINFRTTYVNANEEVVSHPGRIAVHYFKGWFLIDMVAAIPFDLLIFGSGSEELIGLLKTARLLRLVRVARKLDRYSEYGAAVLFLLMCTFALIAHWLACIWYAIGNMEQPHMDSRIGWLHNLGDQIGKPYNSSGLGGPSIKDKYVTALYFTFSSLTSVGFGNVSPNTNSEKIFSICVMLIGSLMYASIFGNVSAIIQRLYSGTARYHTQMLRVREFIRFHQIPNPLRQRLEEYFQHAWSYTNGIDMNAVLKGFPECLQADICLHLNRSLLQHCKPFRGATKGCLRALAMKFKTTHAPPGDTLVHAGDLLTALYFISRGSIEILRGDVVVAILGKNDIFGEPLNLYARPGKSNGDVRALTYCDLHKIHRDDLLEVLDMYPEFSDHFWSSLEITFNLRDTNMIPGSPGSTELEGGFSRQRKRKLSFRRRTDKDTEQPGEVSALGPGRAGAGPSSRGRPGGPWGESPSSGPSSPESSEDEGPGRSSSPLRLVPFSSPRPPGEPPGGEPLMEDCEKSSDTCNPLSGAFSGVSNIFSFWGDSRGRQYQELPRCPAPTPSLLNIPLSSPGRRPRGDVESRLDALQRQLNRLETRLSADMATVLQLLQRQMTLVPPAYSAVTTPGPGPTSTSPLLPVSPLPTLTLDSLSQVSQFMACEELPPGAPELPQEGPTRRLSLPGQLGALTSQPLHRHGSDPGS
row,Compound,"hERG current change (%, negative = inhibition) at 10uM"
1,CCOc1ccc(CCNC(=O)c2cccnc2N2CCCC2)cc1OCC,13.2%
2,CCOc1ccc(CN2CCN(Cc3cccn3-c3ncccn3)CC2CCO)cc1 (stereo not drawn),-78.3%
3,O=C(Nc1ccc(Br)cc1Br)C1CC(=O)N(Cc2ccccc2)C1 (stereo not drawn),10.7%
4,N=c1c(C(=O)NC2CCCC2)cc2c(=O)n3ccccc3nc2n1Cc1ccccc1,-78.6%
5,CN1CCN(c2ccccc2NC(=O)c2ccc(-c3ccccc3)cc2)CC1,-31.6%
6,CC(C)Cc1ccc(CN2CCCC(NC(=O)Cn3cnnn3)C2)cc1 (stereo not drawn),-26.5%
7,CCOCc1nc(C)c(Cl)c(NS(=O)(=O)c2ccc(N)cc2)n1,13.9%
8,CN(CCc1ccccn1)C(=O)Nc1ccc(Cl)cc1,6.31%
9,CC(=O)Nc1ccc(S(=O)(=O)NCC2CCC(C(=O)N3CC(C)CC(C)C3)CC2)cc1 (stereo not drawn),5.39%
10,O=C(N/N=C/c1cccc([N+](=O)[O-])c1)c1ccc2c(c1)OCCO2,7.63%
11,COc1ccc(-n2cc(CNC3CCOCC3)c(-c3cccc(F)c3)n2)cc1,-48.2%
12,Cc1ccc(OC(=O)c2ccc(S(=O)(=O)N(C)C)cc2)c(-n2nc3ccccc3n2)c1,3.83%
13,COc1ccccc1CNC(=O)C1CCN(Cc2nc(-c3cccc(Cl)c3)oc2C)CC1,-78%
14,CCOc1cc(C(=O)Nn2cnnc2)cc(OCC)c1OCC,13.8%
15,Cl.O=C(c1cccc(S(=O)(=O)N2CCCCC2)c1)N1CCN(Cc2ccccc2)CC1,-56.6%
16,Cc1cc(C(=O)N/N=C/c2sccc2C)no1,17.2%
17,CCOC(=O)N1CCC(NC(=O)C2CCCN(Cc3nc(-c4cccc(C)c4)oc3C)C2)CC1 (stereo not drawn),-63.6%
18,Cc1nn(-c2ccccc2)c(N2CCCC2)c1/C=N/NC(=O)c1ccccc1O,-2.88%
19,O=C(c1ccc(Cl)cc1)N1CCC2(CC1)OCCO2,13.2%
20,CCCCN(CC)c1nc(N)c(C#N)c(CC#N)c1C#N,-24.9%
21,O=C(NNC1=NS(=O)(=O)c2ccccc21)c1cccc([N+](=O)[O-])c1,15%
22,O=C(CCNS(=O)(=O)c1cccs1)NC1CCN(Cc2ccccc2)CC1,9.19%
23,COc1ccc(N=C2CCCN2CC(N)=O)cc1.Cl,-0.486%
24,COc1ccc(NC(=O)c2ccccc2NC(=O)c2ccco2)c(OC)c1,-73.4%
25,CC(C)Cn1c(N)c(C(=O)CSc2nnnn2C)c(=O)n(C)c1=O,4.91%
26,COc1ccc(/C=C2/CCc3ccccc3C2=O)cc1OC,-19.8%
27,CCCCOC(=O)Cn1c2ccc(OC)cc2c2nc3ccccc3nc21,-6.29%

row,Compound,"hERG current change (%, negative = inhibition) at 10uM"
1,CCCC(=O)OC(C(=O)Nc1cc(C(F)(F)F)ccc1Cl)c1ccccc1 (stereo not drawn),-9.58%
2,COC(=O)c1ccc(NC(=O)CN2CCCC2)cc1,5.33%
3,Cc1ccc2nc(SCC(=O)N3CCC(Cc4ccccc4)CC3)nc(=O)n2c1,-65%
4,C=CCn1c(COc2ccc(Cl)cc2)nnc1SCc1ccc(C#N)cc1,-69.8%
5,CCN(CC)S(=O)(=O)c1cccc(C(=O)Nc2ccc(C#N)cc2)c1,-77.3%
6,CC(C)n1c(NCc2cccs2)nc2ccccc21,-12.6%
7,c1csc(CNc2ncnc3ccc(-c4ccoc4)cc23)c1,-13.4%
8,Cc1cc(C)c(S(=O)(=O)N2CCCCC2)c(C)c1N(C)S(=O)(=O)c1ccc(Cl)cc1,0.393%
9,Cc1ccc(S(=O)(=O)N2CCC(=O)N(CCOC(=O)Nc3cc(C)cc(C)c3)CC2)cc1,-40.7%
10,CCN(CC)C1CCN(C(=O)c2ccc(OC3CCN(CCc4ccccc4)CC3)cc2)C1 (stereo not drawn),2.06%
11,CC1(C)CC(CC(=O)NNc2nc(-c3ccccc3)cs2)C(=O)O1 (stereo not drawn),-2.28%
12,CCOC(=O)c1c(N)sc2c1CCN(CCc1ccccc1)C2,-28.6%
13,Cc1cccc(CN2CCC(Oc3ccc(C(=O)N4CCCCC4)cc3)CC2)c1,-21.9%
14,Cc1ccc(CCNC(=O)CNC(=S)N(Cc2ccccc2)Cc2cccnc2)cc1,-55%
15,O=C(C[n+]1cccc(NC(=O)c2ccccc2)c1)c1cccc([N+](=O)[O-])c1.[Br-],-76.3%
16,S=C(NCc1ccc(Cl)cc1Cl)Nc1ccccc1,10.1%
17,CCN1CCN(c2ccc(S(=O)(=O)N3CCCCC3)cc2NC(=O)c2cccc(F)c2)CC1,-34.6%
18,CCCCc1c(C)nc2c(OC)cccc2c1SCC(=O)O,12.3%
19,Cn1ncc(C(=O)Nc2ccc(OC(F)(F)F)cc2)c1-n1cccc1,-81.3%
20,Cc1ccc(OCCC(=O)Nc2ccc3c(c2)OCO3)cc1,0.269%
21,COc1ccc(CN(C)CC(O)COC(c2ccccc2)c2ccccc2)c(OC)c1OC (stereo not drawn),-76.7%
22,CCOc1cc(N2CCOCC2)c(OCC)cc1NC(=O)CN1C(=O)N(C)C2(CCCCC2)C1=O,-23.5%
23,CCOC(=O)Cc1csc(NC(=O)c2ccc(S(=O)(=O)N(CCOC)CCOC)cc2)n1,-1.25%
24,Cc1cccc2cc(C#N)c(N3CCN(C)CC3)nc12,-46%
25,O=C(Cc1cc(=O)[nH][nH]1)N/N=C/C=C/c1ccccc1,8.93%
26,CCOC(=O)c1c(NC(=O)CSc2nnc(-c3cccc(C)c3)n2CC)sc(C(C)=O)c1C,-18.9%
27,NC(=O)CSc1nc2scc(-c3ccc(Cl)cc3)c2c(=O)n1Cc1ccccc1,33.1%
